Data from the antibiotic and cytotoxicity screens of Wong et al. (2023).
About 3,300 (8.5%) of roughly 39,000 compounds were called active. For the sample, actives were picked, then their nearest neighbours and some compounds at random.

Each compound was assayed on HepG2 (assay: cytotoxicity call (relative viability < 0.9)). Details: 10 µM.

| SMILES | cytotoxicity call |
| --- | --- |
| O=C(C[C@@H]1CC[C@H]2[C@@H](COC[C@H](O)CN2C(=O)Nc2cccc(Cl)c2)O1)NCCCN1CCOCC1 | inactive |
| Cc1ccc(S(=O)(=O)N(C)C[C@@H]2Oc3c(NC(=O)c4cnccn4)cccc3C(=O)N([C@@H](C)CO)C[C@@H]2C)cc1 | inactive |
| CC(=O)N(C)CCc1ccc(C)[n+]([O-])c1 | inactive |
| C[C@H]1CN([C@@H](C)CO)C(=O)c2cc(NC(=O)Nc3ccccc3)ccc2O[C@H]1CN(C)Cc1ccc(Cl)c(Cl)c1 | active |
| C[C@@H]1CN([C@@H](C)CO)C(=O)c2cc(C#CCc3ccccc3)cnc2O[C@@H]1CN(C)CC1CCOCC1 | inactive |
| CO[C@H]1CN(C)C(=O)c2ccc(NS(=O)(=O)c3ccccc3)cc2OC[C@H](C)N(C(=O)NC(C)C)C[C@@H]1C | inactive |
| CC(C)NC(=O)N(C)C[C@H]1Oc2ccc(NC(=O)Cc3ccccc3)cc2CC(=O)N([C@@H](C)CO)C[C@@H]1C | inactive |
| CC(C)NC(=O)Nc1ccc2c(c1)C(=O)N([C@@H](C)CO)C[C@H](C)[C@@H](CN(C)Cc1ccc(C(=O)O)cc1)O2 | inactive |
| Clc1ccc(/C=N/Cc2ccc(-c3cccs3)s2)cc1 | active |
| CN1C(=O)c2cc(NC(=O)c3ccc(C(F)(F)F)cc3)ccc2OC[C@H]2O[C@H](CC(=O)NC3Cc4ccccc4C3)CC[C@H]21 | active |
| COc1ccc(C(=O)Nc2ccc(CN3C(=O)[C@]4(O[C@H](CCO)[C@@H]([Si](C)(C)F)[C@@H]4C)c4ccccc43)cc2)cc1 | inactive |
| CC1(C)SC2C(NC(=O)Cc3ccccc3)C(=O)N2C1C(=O)[O-].[K+] (stereo not given) | inactive |
| C[C@H](CO)N1C[C@H](C)[C@H](CN(C)S(=O)(=O)c2cn(C)cn2)Oc2ncc(-c3ccccc3)cc2C1=O | inactive |
| C=CCOC(=O)[C@@H]1[C@H]2C(=O)O[C@H](c3ccccc3)[C@H](c3ccccc3)N2[C@H](c2ccc(OCCOC(=O)[C@@H]3C[C@@H]4C(=O)N[C@@H](CCCCNC(C)=O)C(=O)N4[C@@H]3c3ccc(O)cc3)cc2)[C@@]12C(=O)Nc1ccccc12 | inactive |
| C[C@H]1CN([C@@H](C)CO)C(=O)c2cccc(NC(=O)Nc3ccc(C(F)(F)F)cc3)c2O[C@H]1CN(C)C(=O)Nc1ccc(C(F)(F)F)cc1 | inactive |
